In PubChem BioAssay (Tox21):
Several values for one entry are separate records, joined by “and”; a condition that tells them apart may be missing. Equal values may be shown once. Unmarked numbers belong to inactive results. Results filed as inconclusive are left out. Where a call stands in place of a potency, no number is given. Activity calls are given as the source filed them. The call rests on the fitted dose curve.

Each compound was assayed against Acetylcholinesterase (Homo sapiens) (UniProt P22303) (assay: Acetylcholinesterase (AChE) small molecule antagonists: enzyme-based qHTS assay (AID 1347397; further: nearly all actives have a fitted effect of over 55% in size)). Conditions: Potency: AChE enzyme activity inhibition; series mostly up to 115 µM; activity change, negative = inhibition: at the top concentration.
Method in brief: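 Enzyme inhibition was scored from DTNB-detected thiocholine formed by recombinant human AChE acting on acetylthiocholine. The 30 min compound preincubation and 10 min substrate reaction were both run at room temperature, with DMSO as vehicle control.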
Potency means the concentration at half of the fitted maximal effect.

Chain of Acetylcholinesterase (Homo sapiens) (P22303 whole entry, looked up): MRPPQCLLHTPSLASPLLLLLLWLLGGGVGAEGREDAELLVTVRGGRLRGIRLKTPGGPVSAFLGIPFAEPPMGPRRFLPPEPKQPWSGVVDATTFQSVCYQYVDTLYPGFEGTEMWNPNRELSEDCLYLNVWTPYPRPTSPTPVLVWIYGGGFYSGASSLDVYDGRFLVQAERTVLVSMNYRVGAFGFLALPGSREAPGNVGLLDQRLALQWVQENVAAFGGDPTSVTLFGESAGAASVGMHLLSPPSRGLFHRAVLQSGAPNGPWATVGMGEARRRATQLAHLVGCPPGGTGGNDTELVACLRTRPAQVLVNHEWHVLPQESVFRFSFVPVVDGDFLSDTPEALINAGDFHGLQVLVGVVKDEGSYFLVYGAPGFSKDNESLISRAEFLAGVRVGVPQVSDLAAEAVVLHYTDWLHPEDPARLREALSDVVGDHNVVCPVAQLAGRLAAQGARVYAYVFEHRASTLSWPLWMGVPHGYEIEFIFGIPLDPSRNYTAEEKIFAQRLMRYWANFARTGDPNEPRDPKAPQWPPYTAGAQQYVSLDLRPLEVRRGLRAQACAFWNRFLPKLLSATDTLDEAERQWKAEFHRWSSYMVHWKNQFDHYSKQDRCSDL

Row | SMILES | Potency | activity change, negative = inhibition
1 | CC(C)CCCCCCOC(=O)c1ccccc1C(=O)OCCCCCCC(C)C | inactive | –
2 | O=C(O)C1C(C(=O)O)C2(Cl)C(Cl)=C(Cl)C1(Cl)C2(Cl)Cl (configuration not stated) | inactive | –
3 | Nc1cccc(Cl)c1 | inactive | –
4 | COP(=S)(OC)SCN1C(=O)c2ccccc2C1=O | inactive | –
5 | Clc1cnc(Oc2ccc(Oc3ncc(Cl)cc3Cl)cc2)c(Cl)c1 | inactive | –
6 | O=C(O)c1cc(Oc2ccc(C(F)(F)F)cc2Cl)ccc1[N+](=O)[O-] | inactive | –
7 | Cc1ccc(N=C=O)cc1N=C=O | inactive | –
8 | CN1C(=O)CCS(=O)(=O)C1c1ccc(Cl)cc1 (configuration not stated) | inactive | –
9 | O=S(=O)(O)OOS(=O)(=O)O | inactive | –
10 | Cl[C@H]1OCCO[C@@H]1Cl | inactive | –
11 | Cl/C=C/Cl | inactive | –
12 | COc1nc(NC(C)C)nc(NC(C)C)n1 | inactive | –
13 | O=C(O)C(Br)Br | inactive | –
14 | O=C(O)Cc1ccccc1 | inactive | –
15 | CCSC(=O)N1CCCCCC1 | inactive | –
16 | N#Cc1ccccn1 | inactive | –

Row | SMILES | Potency | activity change, negative = inhibition
17 | O=[N+]([O-])c1cc([As](=O)(O)O)ccc1O | inactive | –
18 | CN(C)NC(=O)CCC(=O)O | inactive | –
19 | O=[N+]([O-])c1ccc(Cl)c(Cl)c1 | inactive | –
20 | CC(C)(C)C(=O)CCl | inactive | –
21 | CCCOC(=O)c1ccccc1C(=O)OCCC | inactive | –
22 | Nc1ncc([N+](=O)[O-])s1 | inactive | –
23 | Cc1ccc(O)c(C)c1 | inactive | –
24 | O=[N+]([O-])c1ccc(Cl)cc1 | inactive | –
25 | CCOc1ccc(N)cc1 | inactive | –
26 | CNC(=O)O/N=C/C(C)(C)S(C)=O (configuration not stated) | 572 nM (active) and 316 nM (active) | –
27 | CNC(=O)O/N=C(\SC)C(=O)N(C)C | 2.45 µM (active) and 2.82 µM (active) | –
28 | Cc1cc(O)ccc1Cl | inactive | –
29 | c1ccc2c(c1)CCCC2 | inactive | –
30 | CCOP(=S)(OCC)Oc1cc(C)nc(C(C)C)n1 | – | -8.17% [at 53 µM]
31 | COC(C)(C)CCCC(C)C/C=C/C(C)=C/C(=O)OC(C)C (configuration not stated) | inactive | –

The compounds below were run against Acetylcholinesterase (Homo sapiens) (UniProt P22303) (assay: Acetylcholinesterase (AChE) small molecule antagonists: fluorescence cell-based qHTS assay (AID 1347398; further: nearly all actives have a fitted effect of over 50% in size)). Conditions: SH-SY5Y cells; Potency: AChE activity; series mostly up to 115 µM; activity change, negative = inhibition: at the top concentration.
Method in brief: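 Endogenous acetylcholinesterase of SH-SY5Y neuroblastoma cells is measured in situ. After overnight attachment and 30 min compound exposure, cells receive acetylthiocholine and Thiolite Green; fluorescence is read after 40 min at room temperature.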

Row | SMILES | Potency
32 | CC(C)CCCCCCOC(=O)c1ccccc1C(=O)OCCCCCCC(C)C | inactive
33 | O=C(O)C1C(C(=O)O)C2(Cl)C(Cl)=C(Cl)C1(Cl)C2(Cl)Cl (configuration not stated) | inactive
34 | Nc1cccc(Cl)c1 | inactive
35 | COP(=S)(OC)SCN1C(=O)c2ccccc2C1=O | inactive
36 | Clc1cnc(Oc2ccc(Oc3ncc(Cl)cc3Cl)cc2)c(Cl)c1 | inactive
37 | O=C(O)c1cc(Oc2ccc(C(F)(F)F)cc2Cl)ccc1[N+](=O)[O-] | inactive
38 | Cc1ccc(N=C=O)cc1N=C=O | inactive
39 | CN1C(=O)CCS(=O)(=O)C1c1ccc(Cl)cc1 (configuration not stated) | inactive
40 | O=S(=O)(O)OOS(=O)(=O)O | inactive
41 | Cl[C@H]1OCCO[C@@H]1Cl | inactive
42 | Cl/C=C/Cl | inactive
43 | COc1nc(NC(C)C)nc(NC(C)C)n1 | inactive
44 | O=C(O)C(Br)Br | inactive
45 | O=C(O)Cc1ccccc1 | inactive
46 | CCSC(=O)N1CCCCCC1 | inactive
47 | N#Cc1ccccn1 | inactive

Row | SMILES | Potency
48 | O=[N+]([O-])c1cc([As](=O)(O)O)ccc1O | inactive
49 | CN(C)NC(=O)CCC(=O)O | inactive
50 | O=[N+]([O-])c1ccc(Cl)c(Cl)c1 | inactive
51 | CC(C)(C)C(=O)CCl | inactive
52 | CCCOC(=O)c1ccccc1C(=O)OCCC | inactive
53 | Nc1ncc([N+](=O)[O-])s1 | inactive
54 | Cc1ccc(O)c(C)c1 | inactive
55 | O=[N+]([O-])c1ccc(Cl)cc1 | inactive
56 | CCOc1ccc(N)cc1 | inactive
57 | CNC(=O)O/N=C/C(C)(C)S(C)=O (configuration not stated) | 57.2 nM (active) and 35.4 nM (active)
58 | CNC(=O)O/N=C(\SC)C(=O)N(C)C | 489 nM (active) and 632 nM (active)
59 | Cc1cc(O)ccc1Cl | inactive
60 | c1ccc2c(c1)CCCC2 | inactive
61 | CCOP(=S)(OCC)Oc1cc(C)nc(C(C)C)n1 | 35.8 µM (active) and 56.4 µM (active)
62 | COC(C)(C)CCCC(C)C/C=C/C(C)=C/C(=O)OC(C)C (configuration not stated) | inactive
